In PubChem BioAssay AID504444 (National Center for Advancing Translational Sciences (NCATS), 2011):
Screen size: about 360,000 compounds; about 7,500 (2.1%) were called active. A call without a number means that no potency is given here. Another 20% or so got no clear call; they are omitted. The sample as a whole holds a higher share of actives than the screen did. A number with no mark means an inactive call. Calls come from the whole dose curve; as a rule, active = well fitted inhibition curve with a large enough effect; inconclusive = small, poorly fitted or top-dose-only effect, or effect the other way; inactive = flat fitted curve, though single readings scatter.

Experiment: Nrf2 qHTS screen for inhibitors; note: nearly all actives have a fitted effect of over 60% in size
Details: A549 ARE-Fluc reporter, luciferase luminescence, 18-24 h; series mostly up to 46 µM
Summary of the method: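 A549 ARE_Fluc cells (5000/well, 5% FBS OPTI-MEM) pre-incubated 2 h, then treated with compounds 18-24 h at 37C/5% CO2 in concentration-response. CellTiter-Fluor viability read first; BugLite luciferase luminescence after 15 min at room temperature gives Nrf2 activity.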
Potency is the fitted concentration of half-maximal effect.

SMILES	Potency	activity change, negative = inhibition
COc1ccc(CNC(=O)CS(=O)Cc2nc(-c3cccc(C)c3)oc2C)cc1 (configuration not stated)	inactive	
COC(=O)[C@]1(Cc2ccccc2)N[C@H](CN(C)S(=O)(=O)c2ccc(F)cc2)[C@@H]2C(=O)N(Cc3ccccc3)C(=O)[C@@H]21	inactive	
OC[C@@H]1O[C@H](n2cnc3c(SCc4ccccc4)ncnc32)[C@H](O)[C@H]1O	inactive	
Cc1c(NC(=O)Cc2ccccc2)cccc1-c1nc2cccnc2s1	inactive	
CC[C@]1(C(=O)OC)[C@H]2C(=O)N(Cc3ccccc3)C(=O)[C@H]2[C@H]2CN=C(SCc3ccc(Cl)cc3)N21	inactive	
O=C(NCCNc1ccc([N+](=O)[O-])cc1Cl)c1ccccc1F	16.4 µM (active)	
CN(CC(=O)NCC(c1ccccc1)N1CCCC1)S(=O)(=O)c1ccc(Cl)cc1 (configuration not stated)	inactive	
O=C(CN1CCCSc2ccccc21)N1CCN(S(=O)(=O)c2ccccc2)CC1	inactive	
N#CC(C#N)=CN=c1ccn(Cc2ccc(Cl)cc2Cl)cc1	1.84 µM (active)	
O=C(COc1ccccc1F)NNC(=O)c1cc(Br)ccc1Cl	inactive	
Cc1ccc(NC(=O)Cn2cnc3c(OCc4ccccc4)ncnc32)cc1C	inactive	
CCOC(=O)C1=C(c2ccccc2)Nc2ncnn2C1c1ccc(Cl)cc1 (configuration not stated)	inactive	
CC(=O)Nc1ccc(Nc2c3ccccc3nc3ccccc23)cc1	5.8 µM (active)	
COc1cc2nc(SCc3ccc(F)cc3)n3nc(CCn4c(C)nc5ccccc54)nc3c2cc1OC	inactive	
O=c1c([N+](=O)[O-])cccn1Cc1ccc(F)cc1Cl	25.9 µM (active)	
CC(=O)c1c(C)[nH]c(C(=O)OCC(=O)Nc2c(C)n(C)n(-c3ccccc3)c2=O)c1C	inactive	
CCOc1ccc(NC(=O)COC(=O)C2CCC(=O)N2)c([N+](=O)[O-])c1 (configuration not stated)	inactive	
N#Cc1nc(COc2ccc(-c3ccccc3)cc2)oc1NCc1cccnc1	13 µM (active)	
Clc1cccc(N=C2NN=C(c3ccc4c(c3)OCCO4)CS2)c1	5.17 µM (active)	
CCN1/C(=C/c2ccc3ccc(C)cc3[n+]2CC)Sc2ccccc21	13 µM (active)	
N#CN1CCC(NC(=O)c2ccc(F)cc2)CC1	inactive	
COc1ccc(-n2c(SC)nc3sc4c(c3c2=O)CCN(C(C)=O)C4)cc1		1.06% [at 9.27 µM]
NS(=O)(=O)c1ccc(CCNC(=O)Nc2ccc(Cl)cc2)cc1	inactive	
O=C(CCn1c(=O)[nH]c2ccccc2c1=O)NCCCN1CCN(c2cccc(Cl)c2)CC1	inactive	
Cc1ccc(S(=O)(=O)/N=C(\N)c2ccc(F)cc2)cc1	inactive	

SMILES	Potency	activity change, negative = inhibition
CN(C(=O)c1cccc(NC(=O)Cc2ccc(NC(=O)C3CCCN(C(=O)C4CC4)C3)cc2)c1)C1CC1 (configuration not stated)	inactive	
COc1ccc(-c2csc(N3CCN(Cc4ccc5c(c4)OCO5)CC3)n2)cc1	inactive	
COc1ccc(CN2C(CC(=O)Nc3cccnc3)c3ccc(C(F)(F)F)cc3S2(=O)=O)cc1 (configuration not stated)	inactive	
CCCCn1c(SCC(=O)N2CCCC2=O)nc2cc(S(N)(=O)=O)ccc21	inactive	
O=C(NCCCN1CCOCC1)c1ccc(N2CCCC2)c([N+](=O)[O-])c1	inactive	
COc1ccc2sc(-c3ccc(N(C)C)cc3)c(C#CCO)c2c1	inactive	
CCOC(=O)C1CCCN(C(=O)c2ccc3c(c2)sc2nc(-c4ccc(CC)cc4)cn23)C1 (configuration not stated)	inactive	
COc1cc(C(=O)CCc2ccc3c(c2)OCO3)cc(OC)c1OC	inactive	
Cc1ccc(CNC(=O)c2c(-c3ccccc3)noc2C)cc1	inactive	
COc1ccc(-c2nc(Cn3c(=O)cc(C)c4c(C)nn(-c5ccccc5)c43)c(C)o2)c(OC)c1	inactive	
COc1ccc2ccccc2c1/C=N/NC(=O)c1cc(C)[nH]n1	inactive	
O=C(CSc1nc2ccccc2c(=O)n1Cc1ccc(F)cc1)NCC1CCCO1 (configuration not stated)	inactive	
COc1cc(F)c(S(=O)(=O)N2CCCN(S(=O)(=O)c3ccc(N)cc3)CC2)c(F)c1	inactive	
CCc1ccc(CN(C)C(C)C(=O)Nc2ccc(S(=O)(=O)N3CCCC3)cc2)cc1 (configuration not stated)	inactive	
NC(=O)C1CCN(C(=O)c2ccc(C(F)(F)F)cc2)CC1	inactive	
COc1ccc(OC)c(NC(=O)CN2CCCN(Cc3cc(C)ccc3C)S2(=O)=O)c1	inactive	
O=C(NC(Nc1nc2ccc([N+](=O)[O-])cc2s1)(C(F)(F)F)C(F)(F)F)c1ccccc1	2.59 µM (active)	
NS(=O)(=O)c1ccc(CCNC(=O)NC2CCCCC2)cc1	inactive	
CN(C(=O)CSc1nncc2ccccc12)C1CCCCC1	inactive	
CC1CCCCC1NC(=O)NC(=O)COC(=O)C1=NN(c2ccccc2)C(=O)CC1 (configuration not stated)	inactive	
O=C(Cn1c(-c2cccs2)cc2ccccc21)NCCc1ccc(Cl)cc1	inactive	
COc1ccc(NC(=O)Cn2c(=O)n(CCC(C)C)c(=O)c3cccnc32)cc1Cl	inactive	
CCN1CCC(O)(/C=C/c2ccc(C)cc2)C(C(=O)/C=C/c2ccc(C)cc2)C1 (configuration not stated)	inactive	
O=C(CN1C(=O)NC(Cc2ccccc2)(Cc2ccccc2)C1=O)NCC1CCCCC1	23.1 µM (active)	
COc1ccc(CN2CCN(C(=O)c3cc(C4CC4)nn3-c3ccccc3)CC2)cc1F	inactive	

SMILES	Potency	activity change, negative = inhibition
O=C(C(Cl)Cl)N1CCN(c2ccccn2)CC1	inactive	
Cc1cccc(NC(=O)CN(c2ccc(C(C)C)cc2)S(=O)(=O)c2c(C)nn(C)c2C)c1C	inactive	
CCCN(CC(=O)Nc1ccccc1C)C(=O)c1ccc2[nH]c3c(c2c1)CC(C)CC3 (configuration not stated)	20.6 µM (active)	
COCCn1c(SCC(=O)Nc2ccccc2F)nc2c(c1=O)SCC2	4.11 µM (active)	
CCOC(=O)c1cnc(SCc2nc(N)nc(Nc3ccc(OC)cc3)n2)nc1N	inactive	
O=C(NCCCO)c1nn(-c2ccc(Cl)cc2)nc1CO	inactive	
Cc1ccccc1NC(=O)Cn1c(=O)n(CCc2ccccc2)c(=O)c2ccccc21	inactive	
COc1ccc(-n2c(=O)c3sc4ccccc4c3n(CC(=O)Nc3cccc(C)c3)c2=O)cc1	inactive	
COc1ccc(C2Nc3ccc(NC(=O)COC(C)=O)cc3C(=O)N2Cc2ccccc2)cc1COc1ccc(NC(C)=O)cc1 (configuration not stated)	inactive	
Cc1ccc(C(=O)OCC(=O)N2CCCCCC2)cc1S(=O)(=O)N1CCOCC1	inactive	
Cc1ccc(-c2cc(C(F)(F)F)c(C#N)c(SCC(=O)Nc3ccccc3)n2)cc1	inactive	
CC(NC(=O)c1ccccc1)C(=O)OCC(=O)Nc1cccc(S(=O)(=O)N2CCCC2)c1 (configuration not stated)	inactive	
CCN(CC)CCN(C(=O)c1ccc(S(=O)(=O)N2CCOCC2)cc1)c1nc2cc3c(cc2s1)OCCO3	inactive	
O=C(OCC#CCSc1nnc(-c2ccco2)o1)c1ccc(F)cc1	inactive	
Cc1nc(N2CCC(C)CC2)c2c(C)c(C(=O)Nc3cc(F)ccc3C)sc2n1	inactive	
CCSc1nnc(NC(=O)c2cc(=O)c3cc(C)c(C)cc3o2)s1	inactive	
O=C(CN1CCN(c2ccccn2)CC1)Nc1ccc(Br)cc1	inactive	
COc1ccc2c(C)c(CCC(=O)NCc3ccc(OC)c(OC)c3)c(=O)oc2c1	inactive	
CN(C)CCNC(=O)Nc1cccc(Cl)c1Cl	inactive	
CCOC(=O)/C(=N\Nc1ccccc1[N+](=O)[O-])c1csc(Nc2ccccc2)n1	20.6 µM (active)	
COCCn1c(SCC(=O)N2CCCCCC2)nc2c(c1=O)SCC2	inactive	
O=C(Nc1nc2c(F)cc(F)cc2s1)C1COc2ccccc2O1 (configuration not stated)	inactive	
CC(C)NC(=O)C1CCC(Cn2c(=O)c3sccc3n(Cc3ccc(F)cc3)c2=O)CC1 (configuration not stated)	inactive	
Cc1nn(-c2nc(-c3ccccc3)cc(C(F)(F)F)n2)c(C)c1Cl	inactive	
COc1ccc(-n2nnnc2SCC(=O)c2ccc(OC)c(OC)c2)cc1	16.4 µM (active)	

SMILES	Potency	activity change, negative = inhibition
CC1CCCCN1S(=O)(=O)CCNC(=O)c1ccccc1 (configuration not stated)	inactive	
COc1ccc(-c2cc(NCc3ccc(F)cc3)n3cnnc3n2)cc1	inactive	
CCOC(=O)N1CCN(C(=O)c2ccc(S(=O)(=O)Nc3cccc(C(F)(F)F)c3)cc2)CC1	18.4 µM (active)	
Cc1cc(Br)ccc1NC(=O)c1cnc(N2CCN(c3ccccn3)CC2)c2ccccc12	11.6 µM (active)	
Cc1ccc(SCC(=O)Nc2ccc3oc(-c4ccccc4F)nc3c2)cc1	inactive	
COc1ccccc1-c1sc2ccccc2c1-c1ccc(Br)nc1	inactive	
O=C(NN=Cc1ccccc1O)NN=Cc1ccccc1O	inactive	
CCOc1ccc(CNC(=O)C2CCN(c3nnc(-n4cccc4CNc4ccc(C)cc4)s3)CC2)cc1OC	inactive	
CC(=O)c1cccc(OCc2cc(C(=O)NC(C)Cc3cccnc3)no2)c1 (configuration not stated)	inactive	
COc1ccc(C2(c3ccc(OC)cc3)NC(=O)N(CC(=O)Nc3cc(C)on3)C2=O)cc1	inactive	
Cc1ccc(NC(=O)C2CC(=O)N(c3ccc4c(c3)OCCO4)C2)cc1S(=O)(=O)N1CCCCCC1 (configuration not stated)	5.8 µM (active)	
CC(Sc1oc(-c2ccco2)nc1S(=O)(=O)c1ccc(Br)cc1)c1ccccc1 (configuration not stated)		8.26% [at 9.27 µM]
O=C(c1cc(C(=O)N2CCN(c3ccc(F)cc3)CC2)cc([N+](=O)[O-])c1)N1CCN(c2ccc(F)cc2)CC1	18.4 µM (active)	
CC1CCCCC1NCC(=O)Nc1ccccc1C(=O)Nc1ccccc1 (configuration not stated)	inactive	
CCCCC[C@@H]1C=C(C(=O)O)[C@H](c2ccc(C#N)cc2)N1S(=O)(=O)c1ccc(C)cc1	inactive	
CCC(=O)NC(Nc1nc2ccc(C)cc2s1)(C(=O)OC)C(F)(F)F (configuration not stated)	inactive	
COC(=O)c1ccccc1NC(=O)c1cc(-c2ccccc2O)no1	inactive	
CN(NS(=O)(=O)c1cccs1)c1ncc(C(F)(F)F)cc1Cl	inactive	
N/C(=N\S(=O)(=O)c1cc(C(F)(F)F)cc(C(F)(F)F)c1)c1cccs1	20.6 µM (active)	
O=C(NCc1ccccc1CN1CCCC1)c1cccc(S(=O)(=O)Nc2ccc(F)cc2)c1	inactive	
COc1ccc(CNCCCNCc2ccc(OC)c(OC)c2)cc1OC	inactive	
CC(=O)Nc1ccc(-c2csc(NC(=O)Nc3ccccc3)n2)cc1	16.4 µM (active)	
